The whole screen tested about 5,500 compounds, of which about 2,000 (36%) were called active. Inconclusive results (about 18%) are left out. No stated cut-off is given here; in the data, active means normalized growth mostly below about 0.91 (no sharp cut-off); inconclusive means no clear call, values can overlap the other calls; inactive means mostly above about 0.92. This is one part of the list.
Assay: chemical genetic growth profiling, strain panel (AID 1159580);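 further: tested at 20 µM; growth read once vehicle control cultures reached saturation at 30 °C; 1 = growth at the plate median or of vehicle wells; lower values mean less growth of the strain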
Settings: growth OD

Measured: normalized growth

O=C(N[C@@H](CO)[C@H](O)c1ccc([N+](=O)[O-])cc1)C(Cl)Cl
inactive: S. cerevisiae deletion strains, locus YJR075W, strain HOC1, hits give low values 1.02 | S. cerevisiae deletion strains, locus YKL009W, strain mrt4, hits give low values 1.01 | S. cerevisiae deletion strains, locus YKL068W, hits give low values 1 | S. cerevisiae deletion strains, locus YKL085W, strain MDH1 (second series), hits give low values 1 | S. cerevisiae deletion strains, locus YKL085W, strain MDH1, hits give low values 1 | S. cerevisiae deletion strains, locus YKL160W, strain elf1, hits give low values 1.04 | S. cerevisiae deletion strains, locus YKL190W, strain CNB1, hits give low values 1 | S. cerevisiae deletion strains, locus YKR001C, strain vps1, hits give low values 1 | S. cerevisiae deletion strains, locus YKR026C, strain gcn3, hits give low values 1.04 | S. cerevisiae deletion strains, locus YKR091W, strain srl3, hits give low values 0.999 | S. cerevisiae deletion strains, locus YLL001W, strain dnm1, hits give low values 1.01 | S. cerevisiae deletion strains, locus YLL026W, hits give low values 0.998 | S. cerevisiae deletion strains, locus YLL041C, strain sdh2, hits give low values 1.01 | S. cerevisiae deletion strains, locus YLR027C, strain aat2, hits give low values 1.02 | S. cerevisiae deletion strains, locus YLR039C, strain RIC1, hits give low values 1.01 | S. cerevisiae deletion strains, locus YLR058C, strain SHM2, hits give low values 1 | S. cerevisiae deletion strains, locus YLR102C, strain apc9, hits give low values 1.01 | S. cerevisiae deletion strains, locus YLR113W, strain HOG1, hits give low values 0.972 | S. cerevisiae deletion strains, locus YLR221C, strain rsa3, hits give low values 1.02 | S. cerevisiae deletion strains, locus YLR258W, strain gsy2, hits give low values 1.01 | S. cerevisiae deletion strains, locus YLR262C, strain YPT6 (second series), hits give low values 1.01 | S. cerevisiae deletion strains, locus YLR262C, strain YPT6, hits give low values 1.03 | S. cerevisiae deletion strains, locus YLR268W, strain sec22, hits give low values 1.05 | S. cerevisiae deletion strains, locus YLR320W, strain mms22, hits give low values 1 | S. cerevisiae deletion strains, locus YLR330W, strain CHS5, hits give low values 0.999 | S. cerevisiae deletion strains, locus YLR342W, strain FKS1 (second series), hits give low values 1.01 | S. cerevisiae deletion strains, locus YLR342W, strain FKS1, hits give low values 1.01 | S. cerevisiae deletion strains, locus YLR357W, strain rsc2, hits give low values 1.08 | S. cerevisiae deletion strains, locus YLR370C, strain arc18, hits give low values 1.02 | S. cerevisiae deletion strains, locus YLR371W, strain rom2, hits give low values 1.02 | S. cerevisiae deletion strains, locus YLR384C, strain iki3, hits give low values 1.02 | S. cerevisiae deletion strains, locus YLR418C, strain cdc73, hits give low values 1.01 | S. cerevisiae deletion strains, locus YML016C, strain PPZ1, hits give low values 1 | S. cerevisiae deletion strains, locus YML032C, strain rad52, hits give low values 1.03 | S. cerevisiae deletion strains, locus YML120C, strain ndi1, hits give low values 1 | S. cerevisiae deletion strains, locus YML124C, strain tub3, hits give low values 1 | S. cerevisiae deletion strains, locus YMR058W, strain fet3, hits give low values 1.01 | S. cerevisiae deletion strains, locus YMR078C, strain ctf18, hits give low values 1.01 | S. cerevisiae deletion strains, locus YMR125W, strain sto1, hits give low values 1.02 | S. cerevisiae deletion strains, locus YMR129W, hits give low values 1.02 | S. cerevisiae deletion strains, locus YMR205C, strain PFK2, hits give low values 1 | S. cerevisiae deletion strains, locus YMR223W, strain ubp8, hits give low values 0.974 | S. cerevisiae deletion strains, locus YMR231W, strain pep5, hits give low values 1.02 | S. cerevisiae deletion strains, locus YMR263W, strain SAP30, hits give low values 1.02 | S. cerevisiae deletion strains, locus YMR307W, strain GAS1, hits give low values 0.986 | S. cerevisiae deletion strains, locus YNL067W, strain RPL9B, hits give low values 1.03 | S. cerevisiae deletion strains, locus YNL071W, strain lat1, hits give low values 1.02 | S. cerevisiae deletion strains, locus YNL128W, strain TEP1, hits give low values 1.01 | S. cerevisiae deletion strains, locus YNL153C, strain GIM3, hits give low values 1.03 | S. cerevisiae deletion strains, locus YNL183C, strain NPR1, hits give low values 0.921 | S. cerevisiae deletion strains, locus YNL209W, strain ssb2, hits give low values 1.03 | S. cerevisiae deletion strains, locus YNL233W, strain BNI4, hits give low values 1.02 | S. cerevisiae deletion strains, locus YNL248C, strain rpa49, hits give low values 1.04 | S. cerevisiae deletion strains, locus YNL250W, strain rad50, hits give low values 1 | S. cerevisiae deletion strains, locus YNL271C, strain bni1, hits give low values 1.01 | S. cerevisiae deletion strains, locus YNL298W, strain CLA4, hits give low values 1.02 | S. cerevisiae deletion strains, locus YNL307C, strain MCK1, hits give low values 1.01 | S. cerevisiae deletion strains, locus YNL322C, strain KRE1 (second series), hits give low values 1.04 | S. cerevisiae deletion strains, locus YNL322C, strain KRE1, hits give low values 0.999 | S. cerevisiae deletion strains, locus YNR049C, strain mso1, hits give low values 1.01 | S. cerevisiae deletion strains, locus YNR052C, strain pop2, hits give low values 1.01 | S. cerevisiae deletion strains, locus YOL006C, strain TOP1, hits give low values 1.1 | S. cerevisiae deletion strains, locus YOL012C, strain htz1 1.24 | S. cerevisiae deletion strains, locus YOL147C, strain pex11, hits give low values 1.03 | S. cerevisiae deletion strains, locus YOR001W, strain rrp6, hits give low values 1.02 | S. cerevisiae deletion strains, locus YOR061W, strain CKA2, hits give low values 1.01 | S. cerevisiae deletion strains, locus YOR069W, strain VPS5, hits give low values 1 | S. cerevisiae deletion strains, locus YOR070C, strain gyp1, hits give low values 1 | S. cerevisiae deletion strains, locus YOR080W, strain dia2, hits give low values 1.02 | S. cerevisiae deletion strains, locus YOR083W, strain WHI5, hits give low values 0.984 | S. cerevisiae deletion strains, locus YOR106W, strain vam3, hits give low values 1.02 | S. cerevisiae deletion strains, locus YOR136W, strain idh2, hits give low values 0.998 | S. cerevisiae deletion strains, locus YOR144C, strain elg1, hits give low values 1.01 | S. cerevisiae deletion strains, locus YOR184W, strain ser1, hits give low values 1 | S. cerevisiae deletion strains, locus YOR231W, strain MKK1, hits give low values 0.956 | S. cerevisiae deletion strains, locus YOR265W, strain rbl2, hits give low values 1.02 | S. cerevisiae deletion strains, locus YOR270C, strain vph1, hits give low values 1.07 | S. cerevisiae deletion strains, locus YOR290C, strain snf2, hits give low values 1.02 | S. cerevisiae deletion strains, locus YOR316C, strain cot1, hits give low values 1.01 | S. cerevisiae deletion strains, locus YPL051W, strain arl3, hits give low values 1.02 | S. cerevisiae deletion strains, locus YPL055C, strain LGE1, hits give low values 0.986 | S. cerevisiae deletion strains, locus YPL078C, strain atp4, hits give low values 1.03 | S. cerevisiae deletion strains, locus YPL106C, strain sse1, hits give low values 1.01 | S. cerevisiae deletion strains, locus YPL240C, strain hsp82, hits give low values 1.01 | S. cerevisiae deletion strains, locus YPL241C, strain CIN2, hits give low values 1 | S. cerevisiae deletion strains, locus YPL256C, strain CLN2, hits give low values 0.955 | S. cerevisiae deletion strains, locus YPR119W, strain clb2, hits give low values 1 | S. cerevisiae deletion strains, locus YPR141C, strain kar3, hits give low values 0.995 | S. cerevisiae deletion strains, locus YPR163C, strain tif3, hits give low values 1.02 | S. cerevisiae deletion strains, locus YPR167C, strain met16, hits give low values 0.999 | S. cerevisiae deletion strains, strain wtn01, hits give low values 1.04 | S. cerevisiae strains, strain wild type, hits give low values 1
